This passage reports growth results from PubChem BioAssay (NCI).

The panel holds about 83,000 compounds, 20% with a hit somewhere; the sample as a whole holds those more often.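 Treatment: one concentration, 48 hours, 96-well format. Scoring: percent growth, with anything below 10 considered active.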 Activity calls are given as the source filed them.

In one experiment the test system is SK-MEL-2 melanoma. The experiment is described as follows: NCI-60 one-dose screen, 48 h (100 = growth as untreated, 0 = no growth, -100 = all killed). The settings on record: 10 µM unless noted.
`CCCCCCC(CC#N)(CCC)CCCC` (stereo not drawn): the growth was 123% (inactive).

Consider `COc1ccc(NC(=O)c2ccccc2-c2ccccc2)c(C(N)=O)c1`, for which the growth is 26.4% (inactive).

Take `Cc1ccc(-c2csc(N)n2)cc1`: the growth is 107% (inactive).

With `NS(=O)(=O)c1ccc(N2CC(c3nc4ccccc4[nH]3)CC2=O)cc1` (stereo not drawn), the growth is 102% (inactive).

Regarding `Cc1nn(-c2ccccc2)c2nc(N)c(C3=NCCO3)nc12`, the growth was 111% (inactive).

Regarding `CCCCNCCCN(CCCC)CCCNCCCC`, the growth is 112% (inactive).

Turning to `C1CCC(C(CC2CCCCN2)C2CCCCC2)CC1` (stereo not drawn), the growth is 64.2% (inactive).

For the compound `Oc1c(Cl)cc(Cl)c(Cl)c1Cc1c(O)c(Cl)cc(Cl)c1Cl`, the growth was -39.1% (active).

On to `CSc1nc(Nc2ccc(S(=O)(=O)Nc3ccon3)cc2)c(C#N)c(-c2ccc(Cl)cc2)n1`, for which the growth is 99.3% (inactive).

As for `O=C(Nc1nc2ccc(OC(F)(F)F)cc2s1)c1ccc(F)cc1`, the growth is -22.6% (active).

For `COc1cccc(C=Nc2cc(C(C)C)c(O)cc2C)c1O`, the growth was 102% (inactive).

As to `COC(=O)[C@H](Cc1cn(C)cn1)NC(=O)[C@H](Cc1ccccc1)NC(=O)Nc1cc(C(F)(F)F)cc(C(F)(F)F)c1`, the growth was -94.9% [100 µM] (active).

Take `Cn1c(N2N=C(c3ccc(Cl)cc3)CC2c2ccccc2)nc(-c2ccccc2)c(C#N)c1=O` (stereo not drawn): the growth is 78.4% (inactive).

In the case of `NC(=NCCCCCCN=C(N)/N=C(\N)Nc1ccc(Cl)cc1)/N=C(\N)Nc1ccc(Cl)cc1`, the growth was -31.8% (active).

Consider `Oc1c(N=Nc2nn[nH]n2)ccc2ccccc12`, for which the growth is 107% (inactive).

Regarding `Cc1ccc(/C=C/C(=O)c2ccc(F)cc2)s1`, the growth is 85.8% (inactive).

Turning to `CC[N+](CCCCCCCCCC[N+](CC)(c1ccccn1)c1ccccn1)(c1ccccn1)c1ccccn1`, the growth is -58.6% (active).

For the compound `O=C(c1ccc(N2CCOCC2)cc1[N+](=O)[O-])N1CCOCC1`, the growth was 17.9% (inactive).

Turning to `Cc1ccc(-c2c3c(N)nc(-c4ccncc4)nc3nc3c2c(C)nn3-c2ccccc2)cc1`, the growth was -7.11% (active).

Regarding `COc1cccc(CCN2C(=O)CCC3=C2CCC3=O)c1`, the growth was 145% (inactive).

As to `CC(=O)c1nn(-c2ccccc2)c(=Nc2ccccc2)cc1C`, the growth is 114% (inactive).

Take `COc1ccc(-c2nc3sc4c(c3c(=O)[nH]2)CCCCCC4)cc1`: the growth is 39.7% (inactive).

Regarding `CCOC(=O)/C(=C/CC/C(C)=C/CC/C(C)=C/CCc1ccoc1)CC(=O)N1CCCCC1`, the growth was -19% (active).

Take `CCCCCCCSc1ncnc2[nH]ncc12`: the growth is 72.7% (inactive).

As to `CC1CC=CCC1C1OCC(C)(C)CO1` (stereo not drawn), the growth is 124% (inactive).

Consider `Cc1[nH]c(=O)[nH]c(=O)c1CCSSCCc1c(C)[nH]c(=O)[nH]c1=O`, for which the growth is 102% (inactive).

With `CC(NNC(=S)N1CCCCCC1)c1ccc2ccccc2n1` (stereo not drawn), the growth is 90.2% (inactive).

Take `NS(=O)(=O)c1ccc(-n2nc(-c3ccc(Br)cc3)ccc2=O)cc1`: the growth is 66.6% [100 µM] (inactive).

With `CCOc1cc(CCNS(=O)(=O)c2ccc(C)cc2)c(C(C)=O)cc1OCC`, the growth was 86.1% [100 µM] (inactive).

As for `CC(=O)N1N=C(c2ccc(Nc3ccnc4cc(Cl)ccc34)cc2)CC1c1ccc(Cl)cc1` (stereo not drawn), the growth is 54.1% (inactive).

On to `COC(=O)[C@H](Cc1cnc[nH]1)NC(=O)[C@@H](NC(=O)Nc1cc(C(F)(F)F)cc(C(F)(F)F)c1)C(C)C`, for which the growth is -93% [100 µM] (active).

Turning to `CCCCCCCCCCCCC1CCCC(C)C1` (stereo not drawn), the growth was 94.9% (inactive).

With `FC(F)(F)c1ccc(-c2cnc(-c3nn[nH]n3)nc2NC2CCCCCC2)cc1`, the growth is 47.3% [50 µM] (inactive).

On to `CCCCCc1c(C)[nH]c(/C=C2\N=C(c3ccc[nH]3)C=C2OCc2ccccc2)c1C`, for which the growth was -75% [100 µM] (active).

With `COc1c(Br)cc(C(c2cc(Br)c(OC)c(Br)c2)c2ccccc2C(=O)O)cc1Br`, the growth was 114% (inactive).

As to `CCOC(=O)C(C(=O)OCC)C1CCCCC1`, the growth was 110% (inactive).

`N#Cc1ncc(-c2ccc(C(F)(F)F)cc2)c(NC2CCCCCC2)n1`: the growth is 7.62% (active).

As to `CCCCCCCC[Si](OCC)(OCC)OCC`, the growth is 102% (inactive).

As to `C[C@H]1O[C@@H](O[C@H]2[C@@H](O)C[C@H](O[C@H]3[C@@H](O)C[C@H](O[C@H]4CC[C@]5(C)C6CC[C@]7(C)[C@@H](C8=CC(=O)OC8)CC[C@]7(O)C6CC[C@@H]5C4)O[C@@H]3C)O[C@@H]2C)C[C@H](O)[C@@H]1O` (stereo partly drawn), the growth is -68.5% (active).

In a further experiment the test system is SN12C renal. Described as above. The settings on record: 10 µM unless noted.
In the case of `CCCCCCC(CC#N)(CCC)CCCC` (stereo not drawn), the growth is 97.8% (inactive).

On to `COc1ccc(NC(=O)c2ccccc2-c2ccccc2)c(C(N)=O)c1`, for which the growth was 61.3% (inactive).

For the compound `Cc1ccc(-c2csc(N)n2)cc1`, the growth is 96% (inactive).

As to `NS(=O)(=O)c1ccc(N2CC(c3nc4ccccc4[nH]3)CC2=O)cc1` (stereo not drawn), the growth was 97.3% (inactive).

As for `Cc1nn(-c2ccccc2)c2nc(N)c(C3=NCCO3)nc12`, the growth is 96.8% (inactive).

For `CCCCNCCCN(CCCC)CCCNCCCC`, the growth is 89% (inactive).

Take `C1CCC(C(CC2CCCCN2)C2CCCCC2)CC1` (stereo not drawn): the growth was 20.8% (inactive).

On to `Oc1c(Cl)cc(Cl)c(Cl)c1Cc1c(O)c(Cl)cc(Cl)c1Cl`, for which the growth was 5.01% (active).

In the case of `CSc1nc(Nc2ccc(S(=O)(=O)Nc3ccon3)cc2)c(C#N)c(-c2ccc(Cl)cc2)n1`, the growth was 108% (inactive).

For `O=C(Nc1nc2ccc(OC(F)(F)F)cc2s1)c1ccc(F)cc1`, the growth was 13.3% (inactive).

Consider `COc1cccc(C=Nc2cc(C(C)C)c(O)cc2C)c1O`, for which the growth is 95% (inactive).

Take `COC(=O)[C@H](Cc1cn(C)cn1)NC(=O)[C@H](Cc1ccccc1)NC(=O)Nc1cc(C(F)(F)F)cc(C(F)(F)F)c1`: the growth is -96.1% [100 µM] (active).

In the case of `Cn1c(N2N=C(c3ccc(Cl)cc3)CC2c2ccccc2)nc(-c2ccccc2)c(C#N)c1=O` (stereo not drawn), the growth is 67.3% (inactive).

`NC(=NCCCCCCN=C(N)/N=C(\N)Nc1ccc(Cl)cc1)/N=C(\N)Nc1ccc(Cl)cc1`: the growth is 5.89% (active).

On to `Oc1c(N=Nc2nn[nH]n2)ccc2ccccc12`, for which the growth was 84.3% (inactive).

Regarding `Cc1ccc(/C=C/C(=O)c2ccc(F)cc2)s1`, the growth is 71.7% (inactive).

As for `CC[N+](CCCCCCCCCC[N+](CC)(c1ccccn1)c1ccccn1)(c1ccccn1)c1ccccn1`, the growth is 5.03% (active).

Take `O=C(c1ccc(N2CCOCC2)cc1[N+](=O)[O-])N1CCOCC1`: the growth was 145% (inactive).

On to `Cc1ccc(-c2c3c(N)nc(-c4ccncc4)nc3nc3c2c(C)nn3-c2ccccc2)cc1`, for which the growth is 26.8% (inactive).

For the compound `COc1cccc(CCN2C(=O)CCC3=C2CCC3=O)c1`, the growth is 99.4% (inactive).

For `CC(=O)c1nn(-c2ccccc2)c(=Nc2ccccc2)cc1C`, the growth is 97.7% (inactive).

Regarding `COc1ccc(-c2nc3sc4c(c3c(=O)[nH]2)CCCCCC4)cc1`, the growth was 59.4% (inactive).

As for `CCOC(=O)/C(=C/CC/C(C)=C/CC/C(C)=C/CCc1ccoc1)CC(=O)N1CCCCC1`, the growth is 47.2% (inactive).

In the case of `CCCCCCCSc1ncnc2[nH]ncc12`, the growth was 86.1% (inactive).

`CC1CC=CCC1C1OCC(C)(C)CO1` (stereo not drawn): the growth was 103% (inactive).

In the case of `Cc1[nH]c(=O)[nH]c(=O)c1CCSSCCc1c(C)[nH]c(=O)[nH]c1=O`, the growth was 104% (inactive).

As to `CC(NNC(=S)N1CCCCCC1)c1ccc2ccccc2n1` (stereo not drawn), the growth is 37.3% (inactive).

Turning to `NS(=O)(=O)c1ccc(-n2nc(-c3ccc(Br)cc3)ccc2=O)cc1`, the growth was 70.9% [100 µM] (inactive).

Regarding `CCOc1cc(CCNS(=O)(=O)c2ccc(C)cc2)c(C(C)=O)cc1OCC`, the growth is 80.5% [100 µM] (inactive).

For the compound `CC(=O)N1N=C(c2ccc(Nc3ccnc4cc(Cl)ccc34)cc2)CC1c1ccc(Cl)cc1` (stereo not drawn), the growth is 61.9% (inactive).

Consider `COC(=O)[C@H](Cc1cnc[nH]1)NC(=O)[C@@H](NC(=O)Nc1cc(C(F)(F)F)cc(C(F)(F)F)c1)C(C)C`, for which the growth was -96.3% [100 µM] (active).

As to `CCCCCCCCCCCCC1CCCC(C)C1` (stereo not drawn), the growth is 106% (inactive).

`FC(F)(F)c1ccc(-c2cnc(-c3nn[nH]n3)nc2NC2CCCCCC2)cc1`: the growth was 50.9% [50 µM] (inactive).

With `CCCCCc1c(C)[nH]c(/C=C2\N=C(c3ccc[nH]3)C=C2OCc2ccccc2)c1C`, the growth is -77% [100 µM] (active).

`COc1c(Br)cc(C(c2cc(Br)c(OC)c(Br)c2)c2ccccc2C(=O)O)cc1Br`: the growth was 96% (inactive).

Regarding `CCOC(=O)C(C(=O)OCC)C1CCCCC1`, the growth was 106% (inactive).

With `N#Cc1ncc(-c2ccc(C(F)(F)F)cc2)c(NC2CCCCCC2)n1`, the growth is 19.6% (inactive).

Regarding `CCCCCCCC[Si](OCC)(OCC)OCC`, the growth is 106% (inactive).

Regarding `C[C@H]1O[C@@H](O[C@H]2[C@@H](O)C[C@H](O[C@H]3[C@@H](O)C[C@H](O[C@H]4CC[C@]5(C)C6CC[C@]7(C)[C@@H](C8=CC(=O)OC8)CC[C@]7(O)C6CC[C@@H]5C4)O[C@@H]3C)O[C@@H]2C)C[C@H](O)[C@@H]1O` (stereo partly drawn), the growth is -52.4% (active).
